# Sampled rows, rich in hits. Any-hit rate of the full collection: about 2.4%.
# Cruzain Triton – inhibitors of Trypanosoma cruzi cruzain with detergent. 0.43% of 200,000 active. P25779. purified cruzain, Z-FR-AMC fluorescence, 0.01% Triton. AID 1478. Potency, µM, for the others: max response, negative = inhibition, most hits filed as inhibitors;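 further: plate controls were neutral wells for no effect and buffer without enzyme for full effect; nearly all actives have a fitted effect of over 40% in size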
# Target sequence (P25779 123-467 limits assumed): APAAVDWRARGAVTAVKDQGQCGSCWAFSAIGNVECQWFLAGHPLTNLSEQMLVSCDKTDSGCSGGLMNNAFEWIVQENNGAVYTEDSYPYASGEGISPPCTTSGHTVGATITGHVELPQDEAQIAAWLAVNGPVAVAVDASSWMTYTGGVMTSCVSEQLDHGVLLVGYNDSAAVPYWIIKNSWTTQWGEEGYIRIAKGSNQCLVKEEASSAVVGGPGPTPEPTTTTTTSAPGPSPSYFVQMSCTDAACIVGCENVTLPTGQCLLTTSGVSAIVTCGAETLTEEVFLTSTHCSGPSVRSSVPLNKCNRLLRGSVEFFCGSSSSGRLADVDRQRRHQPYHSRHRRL
#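 Enzyme 1.5 nM, Z-FR-AMC 2 uM, NaOAc 100 mM pH 5.5, DTT 5 mM, Triton X-100 0.01%; 15 min RT compound preincubation; kinetic ex360/em450, 60 s delta.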
# Cruzain inh noDet – cruzain (T. cruzi) inhibition without detergent | Potency, µM, for inactives: max response, negative = inhibition, actives largely listed as inhibitors | purified cruzain, Z-FR-AMC fluorescence, no detergent | AID 1476 | 2.3% of 200,000 active;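 further: plate controls were enzyme without inhibitor for no effect and buffer without enzyme for full effect; nearly all actives have a fitted effect of over 40% in size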
#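 Purified cruzain at 1.5 nM, pre-incubated 15 min with compound at room temperature in 100 mM sodium acetate pH 5.5, 5 mM DTT, 0.00005% Triton X-100. Reaction started with 2 uM Z-FR-AMC; AMC fluorescence increase over 60 s gives rate.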
# An asterisk follows results filed as active; ? = inconclusive. The call rests on the fitted dose curve; in most records, active means well fitted curve in the direction sought with a large enough effect; inconclusive means small, poorly fitted or top-dose-only effect, or another doubt; inactive means no such curve, though single readings can be large; an effect the other way counts as inactive or inconclusive. Potency means the concentration at half of the fitted maximal effect.
SMILES,Cruzain Triton,Cruzain inh noDet
CCC(Sc1nc2ccncc2[nH]1)C(=O)Nc1ccc(F)cc1 (stereo not given),-10%,9%
O=C1C(c2ccc(C(F)(F)F)cc2)=C(Nc2ccc(Cl)cc2)c2ccccc21,-1%,1%
O=C(c1ccc(Br)o1)N1CCN(Cc2ccc3c(c2)OCO3)CC1,5%,12%
O=C(N/N=C/c1cccc([N+](=O)[O-])c1)c1ccc2c(c1)OCCO2,-5%,5%
O=S(=O)(NCC(c1ccco1)S(=O)(=O)c1cccs1)c1ccc(F)c(C(F)(F)F)c1 (stereo not given),-9%,13%
O=C(Cn1c(=O)n(CCc2c[nH]c3ccccc23)c(=O)c2cccnc21)Nc1ccccc1F,-2%,?
O=C1OCCN1C(=O)[C@H]1[C@H](c2ccccc2)C(c2ccc(F)cc2)=NN1c1ccc(Br)cc1,-6%,20µM*
Cc1ccc(-c2nnn(CC(=O)N(c3ccc(F)cc3)C(C(=O)NC(C)(C)C)c3ccco3)n2)o1 (stereo not given),2%,9%
Cn1c(=O)c2c(nc(CN3CCN(c4ccccc4F)CC3)n2Cc2ccc(F)cc2)n(C)c1=O,-8%,?
CCOc1cc(C(=O)OCc2cc(=O)n3nc(CC)sc3n2)cc(OCC)c1OCC,-2%,6%
COc1ccc(OC)c(NC(=O)c2ccc(CN(c3cc(Cl)ccc3C)S(=O)(=O)c3ccccc3)cc2)c1,3%,10µM*
CCC(=O)NCCc1nc2ccccc2n1Cc1ccccc1,0%,-17%
CCCCCCC(=O)Nc1nc(C)c(-c2csc(Nc3ccccc3OC)n2)s1,4%,10µM*
COc1ccc2cc(C#N)c(SCC(=O)NNC(=O)Cc3ccccc3)nc2c1,4%,13µM*
CCc1ccccc1OCC(=O)Nc1ccc(S(=O)(=O)Nc2nc(C)cc(C)n2)cc1,-7%,?
CCc1ccc(NC(=O)C(C)Oc2nnc(-c3cccs3)c(-c3cccs3)n2)cc1 (stereo not given),3%,20µM*
Nc1nc(NCC2CCC(CNS(=O)(=O)c3cccc4ccccc34)CC2)nc2ccccc12 (stereo not given),-7%,?
COc1cccc(NC(=O)C2CCN(S(=O)(=O)c3c(C)noc3/C=C/c3cccs3)CC2)c1,-3%,16µM*
CCc1nnc(NC(=O)c2ccc(-c3cccc(C(F)(F)F)c3)o2)s1,-3%,13µM*
O=C(CSc1nc2ccccc2o1)Nc1nc(-c2ccccc2)c(-c2ccccc2)s1,-1%,13µM*
CCCCC(=O)OCC(=O)Nc1ccc(OC(F)F)cc1,1%,-12%
COc1ccc2[nH]c(=O)c(CN(Cc3cccs3)Cc3nnnn3Cc3ccccc3)cc2c1,-1%,3%
CCOc1ccccc1NC(=O)CSc1nnc(N)s1,-3%,7%
Cc1ccc(C)c(NC(=O)Cn2c(=O)nc(-c3ccccc3)c3ccccc32)c1,-1%,?
CCOc1ccccc1CNC(=O)Cn1c(=O)c2cccn2c2ccc(F)cc21,-2%,6%
SMILES,Cruzain Triton,Cruzain inh noDet
Cc1ccc(-c2nnn(CC(=O)N(c3ccccc3F)C(C(=O)NC3CCCC3)c3ccco3)n2)o1 (stereo not given),1%,3%
CCOC(=O)c1c(C)[nH]c(C(=O)COC(=O)CN2C(=O)C3CCCCC3C2=O)c1C (stereo not given),-9%,24%
O=C(Nc1cccc(C(F)(F)F)c1)c1cc2ccc3cccnc3c2[nH]1,0%,-14%
CCOC(=O)c1cc(-c2ccccc2)n(-c2cccc(C(=O)NC(C)(C)C)c2)c1C,0%,-1%
CCOC(=O)c1cnn(-c2nc(C)nc3sc4c(c23)CCC4)c1N,4%,?
CC1CCc2c(sc(NC(=O)CSc3nc4c(c(C(F)(F)F)n3)CCc3ccccc3-4)c2C(N)=O)C1 (stereo not given),-2%,10µM*
Cc1ccc(Cl)cc1NC(=O)N1CCc2cc(S(=O)(=O)N3CCC(C)CC3)ccc21,-2%,-1%
Cc1ccc(Cl)cc1-n1c(=O)c2sc3ccccc3c2n(CC(=O)NC2CCCC2)c1=O,-4%,-13%
CCOc1ccc(/C=C/C(=O)c2ccc(-c3ccccc3)cc2)cc1,-11%,-29%
CCOC(=O)C(Cc1ccc(O)cc1)NC(=O)CNC(=O)C(CC(C)C)NC(=O)OC(C)(C)C (stereo not given),13µM*,10µM*
O=C(O)COc1ccccc1/C=C1\SC(=S)N(/N=C/c2ccccc2O)C1=O,28µM*,?
CCCc1cnc2c(c1SCC(=O)Nc1ccc([N+](=O)[O-])cc1)c(=O)n(C)c(=O)n2C,0%,-13%
Cc1ccc([N+](=O)[O-])cc1/C=N/Nc1nnnn1-c1ccccc1,1%,-10%
Nc1ccc(S(=O)(=O)c2ccc(NCN3C(=O)NC(=O)C(=O)C3=O)cc2)cc1,-3%,-4%
COC(=O)C(c1ccc(OC)c(OC)c1)C1c2ccccc2C=C(C)N1C(=O)OC (stereo not given),-1%,21%
COc1ccccc1C1Nc2cccc3cccc(c23)N1,-4%,25µM*
CCCN1CCN(CCCNC(=O)c2cc3c(s2)-c2c(C)cccc2OC3)CC1,18µM*,?
CCCCc1ccc(NC(=O)Cn2nnc3sc4c(c3c2=O)CCC(C)C4)cc1 (stereo not given),-6%,-11%
COc1ccc(N(CC(=O)N/N=C/c2ccc(-c3ccc([N+](=O)[O-])cc3)o2)S(=O)(=O)c2ccc(C)cc2)cc1,0%,4µM*
Cc1ccc2nc(C3CCCN(C(=S)Nc4cccc(C)c4C)C3)[nH]c2c1 (stereo not given),14µM*,16µM*
COc1ccccc1OCCn1c(NC(=O)c2ccccc2)nc2ccccc21,1%,1%
CCCc1cnc2c(c1SCC(=O)Nc1ccccc1F)c(=O)n(C)c(=O)n2C,-3%,2%
Nc1nc(-c2ccccc2)cc(-c2ccccc2O)n1,-12%,-17%
COc1ccc(CCNC(=O)c2cc3c(=O)n4cccc(C)c4nc3n(Cc3ccncc3)c2=N)cc1,1%,13%
O=C(NCc1ccco1)c1sc2cc(Cl)ccc2c1Cl,?,25µM*
SMILES,Cruzain Triton,Cruzain inh noDet
COc1cc(Nc2nc(SCc3cccc(Cl)c3)nc3ccccc23)cc(OC)c1,0%,20µM*
CC1=Nc2cc(C(=O)NCCc3ccccc3)ccc2Sc2c(C)ccc(C)c21,-4%,?
CC(=O)NC(=S)Nc1ccc(-c2nc3ccc(C)cc3s2)cc1,-1%,6.3µM*
Cc1cccc(NC(=O)c2ccc(N3CCCCC3)c([N+](=O)[O-])c2)n1,0%,-9%
N/C(=N/O)c1nc(N2CCCC2)nc(N(c2ccccc2)c2ccccc2)n1,-12%,-2%
CCn1cc(/C=N/NC(=O)c2cc3c(ccc4ccccc43)o2)c2ccccc21,-2%,7.9µM*
Cc1ccccc1CNCCCSc1nnnn1C,0%,11%
COc1ccc(N2C(=O)CC(Nc3ccc(C)cc3)C2=O)cc1 (stereo not given),4%,?
NC(=O)C1(N2CCCCC2)CCN(C(=O)Nc2ccc(F)cc2)CC1,0%,10%
COc1ccc(/C=C/C(=O)NC(=S)Nc2cc3oc4ccccc4c3cc2OC)cc1,1%,2.5µM*

# Compound activity: PubChem BioAssay, National Center for Advancing Translational Sciences (NCATS)
